In the supplement of paper PMC10849652:
Of roughly 8,800 targets only a part is listed; those with a hit were picked by preference. About 0.5% of all pairs of compound and target were hits.

Assays:
Test in all cases: log2 fold change, soluble protein after heating vs DMSO (PISA); higher = thermal stabilisation; K562 lysate, 10 uM; active = over 0.2 and 3.5 SD of the protein, either way, in both replicates (recomputed)
[1] = compound: NCC(=O)Nc1ccc(-n2nc(C(F)(F)F)cc2-c2ccc3c(ccc4ccccc43)c2)cc1
How it was run: (§1)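 Values give the log-two fold change in thermal stability against solvent controls, from duplicates. Crude K562 extract at 1 mg/mL protein, made by dounce homogenisation in PBS pH 7.4 with 1 mM MgCl2, was treated with 10 μM compound for 30 min. After 3 min heating across 48°C-58°C, aliquots were pooled, adjusted to 0.5% NP-40 at 4°C and centrifuged at 21,000xg for 90 min. The supernatant was measured by TMTpro 16plex LC-MS/MS with channel sums equalised.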

vorinostat = compound: O=C(CCCCCCC(=O)Nc1ccccc1)NO [vorinostat]
How it was run: as §1

silmitasertib = compound: O=C(O)c1ccc2c(c1)nc(Nc1cccc(Cl)c1)c1ccncc12 [silmitasertib]
How it was run: as §1

[2] = compound: O=C1NC(=O)C(c2cnc3ccccn23)=C1c1cn2c3c(cc(F)cc13)CN(C(=O)N1CCCCC1)CC2
How it was run: as §1

entospletinib = compound: c1cn2cc(-c3ccc4cn[nH]c4c3)nc(Nc3ccc(N4CCOCC4)cc3)c2n1 [entospletinib]
How it was run: as §1

Measured: log2 fold change

SUZ12 (UniProt Q15022)
Sequence of UniProt Q15022 (Q15022 whole entry, looked up): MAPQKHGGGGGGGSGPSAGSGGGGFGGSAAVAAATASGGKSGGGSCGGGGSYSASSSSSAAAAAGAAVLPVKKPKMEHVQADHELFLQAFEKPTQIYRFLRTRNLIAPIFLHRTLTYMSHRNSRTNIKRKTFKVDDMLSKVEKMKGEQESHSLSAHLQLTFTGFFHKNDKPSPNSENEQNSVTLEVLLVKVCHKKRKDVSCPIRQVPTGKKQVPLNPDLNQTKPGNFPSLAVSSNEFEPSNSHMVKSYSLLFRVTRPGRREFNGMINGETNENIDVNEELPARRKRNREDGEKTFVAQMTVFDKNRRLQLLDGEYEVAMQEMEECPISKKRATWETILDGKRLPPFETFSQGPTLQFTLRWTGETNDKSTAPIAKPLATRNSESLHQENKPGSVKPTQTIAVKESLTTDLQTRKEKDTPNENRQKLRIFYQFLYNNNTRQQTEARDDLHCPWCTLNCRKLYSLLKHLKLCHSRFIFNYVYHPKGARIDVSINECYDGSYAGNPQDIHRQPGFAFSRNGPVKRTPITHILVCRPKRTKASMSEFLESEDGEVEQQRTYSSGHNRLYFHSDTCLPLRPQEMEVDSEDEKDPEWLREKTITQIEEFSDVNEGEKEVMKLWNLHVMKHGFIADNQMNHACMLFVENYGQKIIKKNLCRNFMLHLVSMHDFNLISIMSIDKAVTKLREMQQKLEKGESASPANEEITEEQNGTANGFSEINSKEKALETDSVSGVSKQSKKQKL
inactive: [1] -0.064 | vorinostat -0.156 | silmitasertib 0.023 | [2] 0.021 | entospletinib 0.043

SMN1 (UniProt Q16637)
Sequence of UniProt Q16637 (Q16637 whole entry, looked up): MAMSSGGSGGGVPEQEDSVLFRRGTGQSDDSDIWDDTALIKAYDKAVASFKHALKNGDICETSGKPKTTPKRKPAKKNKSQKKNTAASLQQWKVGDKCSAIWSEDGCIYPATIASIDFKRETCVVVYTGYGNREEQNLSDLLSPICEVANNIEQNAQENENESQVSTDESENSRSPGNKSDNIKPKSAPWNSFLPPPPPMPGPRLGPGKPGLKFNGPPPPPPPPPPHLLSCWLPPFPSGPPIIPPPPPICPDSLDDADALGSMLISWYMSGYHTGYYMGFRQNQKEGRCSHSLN
active: vorinostat -0.278
inactive: [1] -0.014 | silmitasertib 0.035 | [2] 0.052 | entospletinib -0.024

TADA3 (UniProt O75528)
Sequence of UniProt O75528 (O75528 whole entry, looked up): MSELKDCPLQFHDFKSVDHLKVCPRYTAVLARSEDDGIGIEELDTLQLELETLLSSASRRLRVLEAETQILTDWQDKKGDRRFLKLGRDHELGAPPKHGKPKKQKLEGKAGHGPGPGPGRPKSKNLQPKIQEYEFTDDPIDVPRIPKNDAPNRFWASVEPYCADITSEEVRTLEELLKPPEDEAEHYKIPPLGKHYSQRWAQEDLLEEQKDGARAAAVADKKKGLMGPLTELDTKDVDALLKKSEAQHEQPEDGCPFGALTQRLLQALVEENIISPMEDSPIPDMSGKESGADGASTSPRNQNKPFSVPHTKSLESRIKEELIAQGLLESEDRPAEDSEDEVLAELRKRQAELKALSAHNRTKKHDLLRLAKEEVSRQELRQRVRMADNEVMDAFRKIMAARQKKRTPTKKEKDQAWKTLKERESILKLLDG
inactive: [1] 0.018 | silmitasertib -0.021 | [2] 0.034 | entospletinib 0.009
active: vorinostat -0.289

STK26 (UniProt Q9P289)
Sequence of UniProt Q9P289 (Q9P289 whole entry, looked up): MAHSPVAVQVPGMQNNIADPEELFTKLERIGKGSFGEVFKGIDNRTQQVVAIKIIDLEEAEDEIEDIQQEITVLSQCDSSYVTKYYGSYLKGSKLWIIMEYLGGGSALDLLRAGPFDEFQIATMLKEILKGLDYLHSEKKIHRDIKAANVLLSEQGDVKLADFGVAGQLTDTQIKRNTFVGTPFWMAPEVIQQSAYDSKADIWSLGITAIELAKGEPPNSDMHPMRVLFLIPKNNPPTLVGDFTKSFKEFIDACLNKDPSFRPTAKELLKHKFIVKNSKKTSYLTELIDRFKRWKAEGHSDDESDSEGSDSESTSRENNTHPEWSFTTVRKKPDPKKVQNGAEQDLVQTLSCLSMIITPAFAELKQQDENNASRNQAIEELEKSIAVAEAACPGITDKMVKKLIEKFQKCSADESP
inactive: [1] -0.027 | vorinostat -0.032 | silmitasertib 0.035 | [2] -0.045 | entospletinib -0.026

SLC25A44 (UniProt Q96H78)
Sequence of UniProt Q96H78 (Q96H78 whole entry, looked up): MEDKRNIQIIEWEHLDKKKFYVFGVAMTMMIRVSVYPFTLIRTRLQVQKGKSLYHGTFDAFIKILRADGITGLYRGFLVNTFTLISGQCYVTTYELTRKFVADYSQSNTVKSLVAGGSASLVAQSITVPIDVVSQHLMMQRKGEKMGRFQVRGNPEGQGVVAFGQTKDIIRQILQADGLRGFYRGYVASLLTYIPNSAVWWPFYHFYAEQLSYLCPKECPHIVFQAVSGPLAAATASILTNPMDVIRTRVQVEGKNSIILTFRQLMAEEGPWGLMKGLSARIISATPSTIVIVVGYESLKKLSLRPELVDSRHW
inactive: [1] 0.13 | vorinostat 0.025 | silmitasertib -0.02 | [2] -0.056 | entospletinib -0.026

SMIM8 (UniProt Q96KF7)
Sequence of UniProt Q96KF7 (Q96KF7 whole entry, looked up): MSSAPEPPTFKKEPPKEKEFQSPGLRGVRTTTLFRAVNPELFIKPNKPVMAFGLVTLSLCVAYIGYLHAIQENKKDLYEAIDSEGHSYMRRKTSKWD
inactive: [1] -0.007 | vorinostat 0.092 | silmitasertib -0.022 | [2] -0.029 | entospletinib -0.046

SNW1 (UniProt Q13573)
Sequence of UniProt Q13573 (Q13573 whole entry, looked up): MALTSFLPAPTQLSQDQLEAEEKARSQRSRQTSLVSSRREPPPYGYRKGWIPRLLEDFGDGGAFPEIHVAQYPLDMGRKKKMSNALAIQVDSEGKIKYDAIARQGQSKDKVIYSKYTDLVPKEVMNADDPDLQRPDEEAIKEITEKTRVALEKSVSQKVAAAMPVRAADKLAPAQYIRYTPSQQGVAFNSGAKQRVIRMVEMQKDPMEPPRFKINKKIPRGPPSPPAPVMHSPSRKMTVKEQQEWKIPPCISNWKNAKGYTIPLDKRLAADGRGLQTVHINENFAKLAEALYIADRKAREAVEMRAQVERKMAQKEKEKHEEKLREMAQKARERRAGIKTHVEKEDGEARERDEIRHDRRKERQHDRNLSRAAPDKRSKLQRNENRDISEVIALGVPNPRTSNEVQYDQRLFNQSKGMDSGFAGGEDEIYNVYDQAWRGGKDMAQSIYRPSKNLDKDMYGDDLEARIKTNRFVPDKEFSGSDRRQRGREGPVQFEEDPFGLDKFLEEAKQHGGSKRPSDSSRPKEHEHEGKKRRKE
active: vorinostat 0.224
inactive: [1] 0.011 | silmitasertib -0.003 | [2] -0.012 | entospletinib 0.009

SRM (UniProt P19623)
Sequence of UniProt P19623 (P19623 whole entry, looked up): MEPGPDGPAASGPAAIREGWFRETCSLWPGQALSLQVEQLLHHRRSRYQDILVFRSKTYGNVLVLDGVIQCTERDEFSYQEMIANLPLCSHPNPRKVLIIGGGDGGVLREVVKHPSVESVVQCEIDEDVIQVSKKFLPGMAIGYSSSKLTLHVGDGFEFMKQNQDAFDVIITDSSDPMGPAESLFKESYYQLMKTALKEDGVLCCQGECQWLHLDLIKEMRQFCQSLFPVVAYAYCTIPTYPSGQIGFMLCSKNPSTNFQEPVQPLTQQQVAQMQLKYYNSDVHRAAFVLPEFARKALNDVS
inactive: [1] 0.009 | vorinostat -0.029 | silmitasertib 0.008 | [2] 0.052 | entospletinib 0.001

SMARCA4 (UniProt P51532)
Sequence of UniProt P51532 (P51532 whole entry, looked up): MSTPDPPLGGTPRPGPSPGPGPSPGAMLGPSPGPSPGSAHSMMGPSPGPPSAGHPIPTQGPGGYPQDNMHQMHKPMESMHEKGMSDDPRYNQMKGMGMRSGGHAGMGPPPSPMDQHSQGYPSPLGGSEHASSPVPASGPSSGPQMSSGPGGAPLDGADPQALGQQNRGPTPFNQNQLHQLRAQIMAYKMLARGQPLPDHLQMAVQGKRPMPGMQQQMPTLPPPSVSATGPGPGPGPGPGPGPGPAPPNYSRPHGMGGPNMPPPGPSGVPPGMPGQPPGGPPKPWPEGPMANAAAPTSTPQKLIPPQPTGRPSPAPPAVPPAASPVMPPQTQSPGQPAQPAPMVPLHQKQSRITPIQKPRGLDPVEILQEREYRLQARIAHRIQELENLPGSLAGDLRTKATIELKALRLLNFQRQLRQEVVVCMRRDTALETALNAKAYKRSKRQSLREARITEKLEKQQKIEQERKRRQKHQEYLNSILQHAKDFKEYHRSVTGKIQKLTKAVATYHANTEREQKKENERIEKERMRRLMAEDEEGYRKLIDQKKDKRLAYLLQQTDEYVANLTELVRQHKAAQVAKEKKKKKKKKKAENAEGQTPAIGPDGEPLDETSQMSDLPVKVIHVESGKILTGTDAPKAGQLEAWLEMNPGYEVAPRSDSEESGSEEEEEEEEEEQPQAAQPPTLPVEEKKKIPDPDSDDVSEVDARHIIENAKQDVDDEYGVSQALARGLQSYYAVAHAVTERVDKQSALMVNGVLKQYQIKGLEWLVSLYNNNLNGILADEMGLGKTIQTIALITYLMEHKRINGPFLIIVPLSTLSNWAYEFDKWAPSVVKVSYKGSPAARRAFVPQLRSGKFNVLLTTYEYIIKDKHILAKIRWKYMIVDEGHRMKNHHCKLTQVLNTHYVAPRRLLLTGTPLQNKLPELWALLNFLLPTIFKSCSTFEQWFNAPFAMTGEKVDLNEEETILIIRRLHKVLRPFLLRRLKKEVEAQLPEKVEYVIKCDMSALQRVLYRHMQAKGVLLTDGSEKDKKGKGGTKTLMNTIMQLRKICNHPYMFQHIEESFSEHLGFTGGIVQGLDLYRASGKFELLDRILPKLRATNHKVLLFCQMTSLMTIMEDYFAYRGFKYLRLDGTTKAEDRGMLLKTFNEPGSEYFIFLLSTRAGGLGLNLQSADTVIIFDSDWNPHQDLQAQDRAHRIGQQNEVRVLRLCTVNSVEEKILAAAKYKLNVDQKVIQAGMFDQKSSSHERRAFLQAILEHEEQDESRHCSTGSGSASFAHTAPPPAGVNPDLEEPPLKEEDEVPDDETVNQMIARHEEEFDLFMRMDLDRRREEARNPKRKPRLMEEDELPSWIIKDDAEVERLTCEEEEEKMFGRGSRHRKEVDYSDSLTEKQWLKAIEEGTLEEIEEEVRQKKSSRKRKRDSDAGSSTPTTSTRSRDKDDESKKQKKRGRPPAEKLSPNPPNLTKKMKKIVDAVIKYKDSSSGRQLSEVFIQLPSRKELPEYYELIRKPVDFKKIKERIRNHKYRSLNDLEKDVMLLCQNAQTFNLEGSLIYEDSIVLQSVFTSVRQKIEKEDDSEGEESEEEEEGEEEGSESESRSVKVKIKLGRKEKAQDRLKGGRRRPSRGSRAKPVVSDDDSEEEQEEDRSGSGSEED
inactive: [1] 0.015 | silmitasertib 0.021 | [2] -0.028 | entospletinib -0.008
active: vorinostat -0.246
